# Measurements taken from ChEMBL document CHEMBL2218924, “A broad activity screen in support of a chemogenomic map for kinase signalling research and drug discovery” (Biochem J, 2013).
# Key:
# [1] = target: T1, Interleukin-1 receptor-associated kinase 4 (Homo sapiens) (UniProt Q9NWZ3); details: at 1 µM
# T1 sequence (whole entry): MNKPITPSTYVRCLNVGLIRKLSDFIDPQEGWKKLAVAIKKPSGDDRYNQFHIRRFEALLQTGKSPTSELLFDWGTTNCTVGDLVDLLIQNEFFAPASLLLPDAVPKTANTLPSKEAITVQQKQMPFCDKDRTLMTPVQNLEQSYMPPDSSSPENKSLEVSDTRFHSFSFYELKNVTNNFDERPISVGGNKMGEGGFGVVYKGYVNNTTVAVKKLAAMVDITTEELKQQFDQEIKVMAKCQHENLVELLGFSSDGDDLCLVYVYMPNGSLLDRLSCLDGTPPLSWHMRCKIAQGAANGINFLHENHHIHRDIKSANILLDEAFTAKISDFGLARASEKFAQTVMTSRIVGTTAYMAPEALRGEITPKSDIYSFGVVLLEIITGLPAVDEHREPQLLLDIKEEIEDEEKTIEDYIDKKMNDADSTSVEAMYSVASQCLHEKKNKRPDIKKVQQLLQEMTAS
# [2] = target: T1, Interleukin-1 receptor-associated kinase 4 (Homo sapiens); details: at 10 µM
# [3] = target: Insulin receptor-related protein (Homo sapiens) (UniProt P14616); details: at 1 µM
# [4] = target: Insulin receptor-related protein (Homo sapiens) (UniProt P14616); details: at 10 µM
# [5] = target: T2, Tyrosine-protein kinase ITK/TSK (Homo sapiens) (UniProt Q08881); details: at 1 µM
# T2 sequence (whole entry): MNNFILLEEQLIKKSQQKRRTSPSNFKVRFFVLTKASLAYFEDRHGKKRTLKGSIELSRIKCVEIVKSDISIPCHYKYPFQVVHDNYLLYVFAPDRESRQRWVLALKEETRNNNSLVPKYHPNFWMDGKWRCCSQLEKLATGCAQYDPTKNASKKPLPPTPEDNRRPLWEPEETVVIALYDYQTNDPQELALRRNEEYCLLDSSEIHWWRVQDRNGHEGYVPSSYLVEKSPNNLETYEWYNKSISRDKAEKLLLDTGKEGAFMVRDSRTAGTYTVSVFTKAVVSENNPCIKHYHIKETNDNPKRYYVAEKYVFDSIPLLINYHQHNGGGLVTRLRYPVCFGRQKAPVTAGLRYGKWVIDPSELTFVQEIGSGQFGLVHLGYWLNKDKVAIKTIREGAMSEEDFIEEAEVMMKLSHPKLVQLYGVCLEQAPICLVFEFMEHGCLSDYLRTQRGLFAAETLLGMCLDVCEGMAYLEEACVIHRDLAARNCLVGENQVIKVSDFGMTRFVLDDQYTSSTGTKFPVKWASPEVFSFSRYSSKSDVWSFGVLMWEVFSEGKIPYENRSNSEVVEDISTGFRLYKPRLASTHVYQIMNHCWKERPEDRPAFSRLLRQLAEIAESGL
# [6] = target: T2, Tyrosine-protein kinase ITK/TSK (Homo sapiens); details: at 10 µM
# [7] = target: Tyrosine-protein kinase JAK2 (Homo sapiens) (UniProt O60674); details: at 1 µM
# [8] = target: Tyrosine-protein kinase JAK2 (Homo sapiens) (UniProt O60674); details: at 10 µM
# [9] = target: T3, Tyrosine-protein kinase JAK3 (Homo sapiens) (UniProt P52333); details: at 1 µM
# T3 sequence (whole entry): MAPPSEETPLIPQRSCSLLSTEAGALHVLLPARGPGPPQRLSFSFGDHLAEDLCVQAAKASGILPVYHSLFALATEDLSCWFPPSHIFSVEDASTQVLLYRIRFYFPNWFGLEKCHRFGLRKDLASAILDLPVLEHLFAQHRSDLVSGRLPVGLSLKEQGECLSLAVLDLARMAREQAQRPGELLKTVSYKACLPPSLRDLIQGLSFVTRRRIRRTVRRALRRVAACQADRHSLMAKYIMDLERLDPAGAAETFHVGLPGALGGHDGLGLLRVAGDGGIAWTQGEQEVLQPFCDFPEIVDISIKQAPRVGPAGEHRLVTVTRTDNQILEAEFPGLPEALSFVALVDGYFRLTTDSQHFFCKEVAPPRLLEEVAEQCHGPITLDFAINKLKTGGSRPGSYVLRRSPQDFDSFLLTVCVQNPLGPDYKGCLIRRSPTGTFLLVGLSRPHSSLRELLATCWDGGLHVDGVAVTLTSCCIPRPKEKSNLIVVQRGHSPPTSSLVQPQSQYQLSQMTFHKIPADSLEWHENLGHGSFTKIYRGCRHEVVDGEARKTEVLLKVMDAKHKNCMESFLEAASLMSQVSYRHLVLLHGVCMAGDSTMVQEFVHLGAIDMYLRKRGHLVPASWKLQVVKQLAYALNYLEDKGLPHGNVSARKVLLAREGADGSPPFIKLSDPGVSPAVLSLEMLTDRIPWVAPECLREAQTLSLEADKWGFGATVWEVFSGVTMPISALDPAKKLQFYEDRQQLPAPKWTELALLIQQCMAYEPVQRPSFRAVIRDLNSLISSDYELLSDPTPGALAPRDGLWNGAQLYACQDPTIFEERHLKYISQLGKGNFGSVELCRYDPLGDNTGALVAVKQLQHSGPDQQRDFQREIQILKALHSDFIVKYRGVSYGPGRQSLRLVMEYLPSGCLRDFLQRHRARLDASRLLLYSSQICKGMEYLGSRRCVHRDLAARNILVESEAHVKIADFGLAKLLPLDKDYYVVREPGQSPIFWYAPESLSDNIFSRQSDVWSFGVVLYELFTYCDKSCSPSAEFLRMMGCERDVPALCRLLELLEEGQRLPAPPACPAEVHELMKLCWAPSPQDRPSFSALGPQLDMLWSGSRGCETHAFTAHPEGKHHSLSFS
# [10] = target: T3, Tyrosine-protein kinase JAK3 (Homo sapiens); details: at 10 µM
# Sequence of Tyrosine-protein kinase JAK2 (Homo sapiens) (O60674 whole entry): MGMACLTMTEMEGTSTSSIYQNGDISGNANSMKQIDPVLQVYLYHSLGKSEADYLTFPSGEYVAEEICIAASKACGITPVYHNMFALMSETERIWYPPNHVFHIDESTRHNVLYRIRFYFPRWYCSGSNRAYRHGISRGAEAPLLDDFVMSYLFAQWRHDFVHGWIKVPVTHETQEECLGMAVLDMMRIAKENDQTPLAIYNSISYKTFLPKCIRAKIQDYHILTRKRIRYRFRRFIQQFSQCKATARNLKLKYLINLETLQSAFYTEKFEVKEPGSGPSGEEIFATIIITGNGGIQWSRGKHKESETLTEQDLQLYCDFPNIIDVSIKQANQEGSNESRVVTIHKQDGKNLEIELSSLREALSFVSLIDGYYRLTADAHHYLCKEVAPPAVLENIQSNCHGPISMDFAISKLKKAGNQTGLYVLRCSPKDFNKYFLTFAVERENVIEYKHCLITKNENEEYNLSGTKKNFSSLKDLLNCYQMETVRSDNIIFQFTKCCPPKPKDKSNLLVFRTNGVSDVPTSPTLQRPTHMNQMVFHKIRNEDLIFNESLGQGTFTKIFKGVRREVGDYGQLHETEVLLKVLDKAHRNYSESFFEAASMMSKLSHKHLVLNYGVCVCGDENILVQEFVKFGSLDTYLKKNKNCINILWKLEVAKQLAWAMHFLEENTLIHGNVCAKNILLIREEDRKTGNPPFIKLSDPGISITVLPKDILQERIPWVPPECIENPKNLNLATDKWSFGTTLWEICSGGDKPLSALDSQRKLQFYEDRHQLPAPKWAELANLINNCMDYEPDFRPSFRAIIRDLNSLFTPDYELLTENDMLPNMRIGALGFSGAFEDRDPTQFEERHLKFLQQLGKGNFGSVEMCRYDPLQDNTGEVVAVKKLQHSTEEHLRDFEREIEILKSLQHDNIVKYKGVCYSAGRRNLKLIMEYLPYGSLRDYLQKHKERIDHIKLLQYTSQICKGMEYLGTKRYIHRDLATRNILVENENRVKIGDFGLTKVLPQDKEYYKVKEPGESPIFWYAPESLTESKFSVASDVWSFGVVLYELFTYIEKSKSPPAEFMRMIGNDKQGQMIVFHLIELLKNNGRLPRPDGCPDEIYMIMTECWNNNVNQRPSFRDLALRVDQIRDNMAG
# Sequence of Insulin receptor-related protein (Homo sapiens) (P14616 27-742 limits assumed): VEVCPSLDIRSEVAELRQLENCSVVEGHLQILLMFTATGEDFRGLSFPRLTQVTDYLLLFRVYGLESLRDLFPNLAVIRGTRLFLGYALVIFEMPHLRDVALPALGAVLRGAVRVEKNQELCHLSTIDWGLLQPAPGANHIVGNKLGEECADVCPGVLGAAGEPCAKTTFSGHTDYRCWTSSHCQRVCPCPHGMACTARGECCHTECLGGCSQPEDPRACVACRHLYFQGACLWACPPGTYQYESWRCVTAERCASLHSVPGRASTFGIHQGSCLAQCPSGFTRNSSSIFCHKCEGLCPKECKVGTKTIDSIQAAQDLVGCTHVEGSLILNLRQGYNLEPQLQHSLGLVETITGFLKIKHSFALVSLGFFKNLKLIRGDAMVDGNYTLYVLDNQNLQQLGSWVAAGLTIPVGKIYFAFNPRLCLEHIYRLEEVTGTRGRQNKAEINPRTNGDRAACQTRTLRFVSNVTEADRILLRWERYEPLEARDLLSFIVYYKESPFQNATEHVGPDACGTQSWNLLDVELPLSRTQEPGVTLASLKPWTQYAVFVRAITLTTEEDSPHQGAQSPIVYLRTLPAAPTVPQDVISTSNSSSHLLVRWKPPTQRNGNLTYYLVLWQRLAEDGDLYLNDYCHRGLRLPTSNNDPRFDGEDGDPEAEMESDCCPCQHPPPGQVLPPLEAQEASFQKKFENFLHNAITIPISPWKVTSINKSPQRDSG
# Sequence of Insulin receptor-related protein (Homo sapiens) (P14616 747-1297 limits assumed): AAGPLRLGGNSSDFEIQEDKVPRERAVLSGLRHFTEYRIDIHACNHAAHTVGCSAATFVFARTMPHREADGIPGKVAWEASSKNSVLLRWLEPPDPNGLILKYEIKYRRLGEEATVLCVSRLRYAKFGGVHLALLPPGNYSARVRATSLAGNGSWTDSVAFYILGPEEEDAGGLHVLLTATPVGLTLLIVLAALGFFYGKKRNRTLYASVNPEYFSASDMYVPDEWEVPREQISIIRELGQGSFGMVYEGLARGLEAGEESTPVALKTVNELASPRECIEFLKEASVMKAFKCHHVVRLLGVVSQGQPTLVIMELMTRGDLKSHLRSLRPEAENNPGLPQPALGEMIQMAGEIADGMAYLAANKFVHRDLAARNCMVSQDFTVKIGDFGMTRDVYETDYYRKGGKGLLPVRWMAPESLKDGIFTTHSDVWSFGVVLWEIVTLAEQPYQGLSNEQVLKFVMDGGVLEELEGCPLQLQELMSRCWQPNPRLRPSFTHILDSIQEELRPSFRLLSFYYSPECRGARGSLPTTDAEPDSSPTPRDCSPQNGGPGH
Compound,residual activity [1] [%],residual activity [2] [%],residual activity [3] [%],residual activity [4] [%],residual activity [5] [%],residual activity [6] [%],residual activity [7] [%],residual activity [8] [%],residual activity [9] [%],residual activity [10] [%]
COc1cc2ncnc(Nc3ccc(OCc4ccccc4)cc3)c2cc1OC,127,92,125,57,107,99,110,90,101,100
COc1ccc2c(c[n+](C)c3c4cc5c(cc4ccc23)OCO5)c1OC,–,83,130,76,99,91,80,121,91,67
COC(=O)[C@@]1(O)C[C@H]2O[C@]1(C)n1c3ccccc3c3c4c(c5c6ccccc6n2c5c31)C(=O)NC4,-2,0,6,1,15,1,2,-1,0,0
N/C(=N\[N+](=O)[O-])N/N=C\c1ccc(-c2cccc([N+](=O)[O-])c2)o1,100,85,–,–,–,–,86,85,–,–
O=C1NC(=O)c2c1c1c3ccccc3n3c1c1c2c2ccccc2n1C1CCC3O1,38,18,74,63,88,70,86,82,8,9
C[S+]([O-])c1ccc(-c2nc(-c3ccc(F)cc3)c(-c3ccncc3)[nH]2)cc1 (stereo unspecified),113,86,109,56,100,104,112,119,107,112
O=[N+]([O-])/C=C/c1ccc2c(c1)OCO2,116,107,106,82,105,100,73,118,114,108
c1cc(-c2cnn3cc(-c4ccc(OCCN5CCCCC5)cc4)cnc23)ccn1,81,18,–,–,54,9,–,–,–,–
CC(C)[C@H](CO)Nc1nc(Nc2cccc(Cl)c2)c2ncn(C(C)C)c2n1,45,9,83,3,68,11,–,73,–,–
CC(C)(C)c1cc(C=C(C#N)C#N)cc(Br)c1O,112,–,105,102,105,104,110,113,105,–
O=C1Nc2ccc3ncsc3c2/C1=C/c1c[nH]cn1,41,15,119,36,67,21,59,18,16,3
CCn1cnc2c(Nc3cccc(Cl)c3)nc(N[C@@H]3CCCC[C@@H]3N)nc21,85,23,–,–,89,39,116,78,112,119
CCc1nc(-c2ccc(OC)cc2)[nH]c1-c1ccncc1,–,–,–,–,–,–,100,105,113,103
O=C1c2ccccc2-c2nc3nnnn3nc21,129,108,–,–,–,–,111,–,103,–
O=c1[nH]c2ccccc2n1C1CCN(Cc2ccc(-c3nc4cc5[nH]cnc5cc4nc3-c3ccccc3)cc2)CC1,106,93,124,95,99,95,120,107,110,126
COc1ccc2c(c1)/C(=C/c1cnc[nH]1)C(=O)N2,–,–,–,–,–,42,–,29,48,10
COc1cc(OC)c(/C=C2\C(=O)Nc3ccccc32)c(OC)c1,81,75,101,98,101,93,–,94,105,100
